From PubChem
Dicer inh – inhibitors of human Dicer processing of pre-microRNA | cat-ELCCA pre-miR-21 Dicer processing, chemiluminescence; active compounds read high | AID 1347074 | z-score at 25 µM | actives 6% (n = 47,000); in the data active means z-score above about 3, passing the limit was not always enough;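 further: higher signal means more uncleaved substrate so more Dicer inhibition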
A number is an active result. This is one part of a sample in which hits are shown more often than they occur.

For CCOC(=O)C(NCCc1ccccc1)(NC(C)=O)C(F)(F)F (stereo not given) the results were Dicer inh inactive.
Screening CCS(=O)(=O)N1CCN(Cc2c[nH]c3ccccc23)CC1 returned Dicer inh 3.45.
For COc1ccccc1OCCn1cc(C(=O)O)c2ccccc21 the results were Dicer inh inactive.
`OC(CNCc1ccco1)COc1ccccc1` (stereo not given) gave Dicer inh inactive.
Cc1c(CNC(=O)c2cnn3c2NC(c2ccc(Br)cc2)CC3C(F)(F)F)cnn1C (stereo not given) was read as Dicer inh inactive.
For Cc1ccc(SC(=O)N/C=C/c2ccsc2)cc1 the results were Dicer inh inactive.
O=[N+]([O-])c1cc(C(F)(F)F)ccc1Oc1ccc(-c2ncon2)cc1 was read as Dicer inh inactive.
For CSc1nn(-c2ccccc2)c(-c2ccc(OC(F)(F)F)cc2)c1C#N the results were Dicer inh inactive.
COc1ccc(C2Nc3ccccc3NC3=C2C(=O)CC(c2cccs2)C3)cc1 (stereo not given) was read as Dicer inh inactive.
Screening COc1ccc(OC)c(S(=O)(=O)N(C(=O)C(C)C)c2ccc3oc(=O)sc3c2)c1 returned Dicer inh inactive.
Screening Cc1ccc(S(=O)(=O)Nc2n[nH]c(-c3ccc(C(C)(C)C)cc3)c2Br)cc1 returned Dicer inh inactive.
COc1ccc(OC)c(NC(=O)C(=O)NN)c1 was read as Dicer inh inactive.
Screening CN1CCN2c3ccccc3Cc3ccccc3C2C1 (stereo not given) returned Dicer inh inactive.
For O=[N+]([O-])c1ccc(NS(=O)(=O)c2ccc(-c3ccc(S(=O)(=O)Nc4ccc([N+](=O)[O-])cc4)s3)s2)cc1 the results were Dicer inh 5.3.
Screening Cc1nn(-c2ccccc2)c2[nH]c3ccccc3c(=O)c12 returned Dicer inh inactive.
`O=C1C2C(c3ccccc3)OC3(C(=O)c4ccccc4C3=O)C2C(=O)N1c1cccc(F)c1` (stereo not given) gave Dicer inh inactive.
Screening COc1ccc(-c2noc(C(C)Oc3cccc(Cl)c3)n2)cc1 (stereo not given) returned Dicer inh inactive.
COc1ccc(-c2noc(-c3ccc(OC)c(OC)c3)n2)cc1OC was read as Dicer inh inactive.
For O=C(/C(=N\N=C\c1ccc(Cl)cc1)c1ccccc1)c1ccccc1 the results were Dicer inh inactive.
N=c1c2cnn(-c3ccccc3)c2ncn1/N=C/c1ccc([N+](=O)[O-])cc1 was read as Dicer inh inactive.
`CCCCOc1cccc(C2c3c(oc4ccccc4c3=O)C(=O)N2c2nnc(C)s2)c1` (stereo not given) gave Dicer inh inactive.
COc1ccc(NC(=O)c2ccc([N+](=O)[O-])o2)cc1Cl was read as Dicer inh 3.2.
`CC1(C)SC(C(=O)O)N[C@H]1C(=O)O` (stereo not given in full) gave Dicer inh 3.1.
Screening COCCCN1C(=O)C(=O)/C(=C(/O)c2ccc(C)cc2)C1c1ccc(C(C)C)cc1 (stereo not given) returned Dicer inh inactive.
`COC(=O)c1sc(N2C(=O)c3oc4ccccc4c(=O)c3C2c2cccc(O)c2)nc1C` (stereo not given) gave Dicer inh 3.76.
For O=C(Nc1ccc(-c2nc3cc(Cl)ccc3o2)cc1)c1ccc([N+](=O)[O-])o1 the results were Dicer inh inactive.
For N/C(=N\C(=O)N1CCOCC1)c1ccccc1 the results were Dicer inh inactive.
COc1ccc(C2N(S(=O)(=O)c3ccccc3)CCN2S(=O)(=O)c2ccccc2)cc1 was read as Dicer inh inactive.
Screening CCOc1nc(C)ccc1-c1noc(-c2ccc(OC)c(OC)c2)n1 returned Dicer inh inactive.
`C=CCN(CC=C)CC(O)Cn1c(C)c(C)c2ccccc21` (stereo not given) gave Dicer inh inactive.
CC1CCc2c(sc3ncnc(Oc4ccccc4)c23)C1 (stereo not given) was read as Dicer inh inactive.
For CC(C)(C)/C=N/NS(=O)(=O)c1ccc(Cl)s1 the results were Dicer inh inactive.
`CCOc1cc([N+](=O)[O-])c(OCC)cc1N1CCOCC1` gave Dicer inh inactive.
`O=c1c2ccccc2nc(/C=C/c2ccco2)n1Cc1ccccc1` gave Dicer inh 3.
O=S(=O)(Nc1ccc(Oc2ccc(NS(=O)(=O)c3cccs3)cc2)cc1)c1cccs1 was read as Dicer inh 3.62.
CC1c2ccsc2CCN1S(=O)(=O)c1ccccc1 (stereo not given) was read as Dicer inh 3.
For CCOc1cc(C2NC(C(=O)O)CS2)ccc1OCc1ccc(F)cc1 (stereo not given) the results were Dicer inh inactive.
Cc1cccc2[nH]c(SCc3cc4c(cc3Cl)OCO4)nc12 was read as Dicer inh inactive.
Screening CC(C)(C)c1ccc(N2C(=N)SCC2=O)cc1 returned Dicer inh inactive.
